SARS PLP yeast = inhibitors of SARS-CoV papain-like protease in yeast; S. cerevisiae expressing SARS-CoV PLpro, growth rescue; 330,000 tested, 0.19% active; Potency, µM (top dose mostly 32.9 µM), for inactives: at the top dose activity, positive = growth rescue, usual class: activators; calls by dose curve; also: potency is read from the fitted curve at half-maximal effect; 0% is about no effect; nearly all actives have a fitted effect of over 55% in size
Marburg entry inh = inhibitors of Marburg virus binding or cell entry; Marburg virus pseudotyped entry inhibition, cell reporter; Potency, µM (highest dose often 37.8 µM), without a hit: at the highest dose activity change, negative = inhibition, hits mostly inhibitors; 300,000 tested, 1.8% active; AID 540276; calls by dose curve; tested in HEK293 cells; also: potency is read from the fitted curve at half-maximal effect; % is scaled to controls: 0 for no effect and ±100 for the full control effect
HCV inhibitor = HCV inhibition. Huh7.5.1 HCVcc-Cre infection, luciferase reporter, 44 h. Potency, µM (top dose mostly 41.8 µM), inactives show top-dose activity change, negative = inhibition, most hits filed as inhibitors. 340,000 tested, 3.4% active. AID 651820; active = well fitted inhibition curve with a large enough effect; inconclusive = small, poorly fitted or top-dose-only effect, or another doubt; inactive = no such curve, though single readings can be large or run the other way; also: potency is read from the fitted curve at half-maximal effect; % is scaled to controls: 0 for no effect and ±100 for the full control effect
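Cells (1,000/well) were plated 4 h before compound, then infected with HCVcc-Cre virus (~0.5 moi). After 44 h further culture, infection was read as luciferase luminescence following a 15 min substrate incubation at room temperature.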
LASV entry inh = Lassa virus entry inhibition. Lassa virus pseudotype entry inhibition, cell reporter. Potency, µM (doses to about 37.9 µM), for the others: at the highest dose activity change, negative = inhibition, hits mostly inhibitors. 300,000 tested, 1.2% active; calls by dose curve; tested in HEK293 cells; also: potency is read from the fitted curve at half-maximal effect; % is scaled to controls: 0 for no effect and ±100 for the full control effect; nearly all actives have a fitted effect of over 50% in size
FMDV inh = foot and mouth disease virus antiviral activity | 410,000 tested, 1.2% active | FMDV antiviral cell-based qHTS | Potency, µM (series often up to 57.9 µM), for the others: top-dose activity change, negative = inhibition, hits mostly inhibitors | AID 1159524; calls by dose curve; tested in HEK293T cells; also: read-out not given here; potency is read from the fitted curve at half-maximal effect; % is scaled to controls: 0 for no effect and ±100 for the full control effect; nearly all actives have a fitted effect of over 45% in size
HCMV inh = inhibitors of human cytomegalovirus; HFF cells, HCMV-luciferase reporter, 72 h; stronger effect = lower value; activity change, negative = inhibition, % at 57.5 µM; 410,000 tested, 4.5% active; in the data active = activity change below about -60%; inconclusive = no clear call, values can overlap the other calls; inactive = above about -39%; also: % is scaled to controls: 0 for no effect and ±100 for the full control effect
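Inhibition of viral replication was scored as loss of reporter luminescence in HFFs infected with HCMV-luciferase (MOI 1 PFU/cell) for 72 h; compounds tested at 2 doses, normalized to buffer and Salinomycin controls.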
* marks the source's active call; other numbers are inactive results; ? = inconclusive; / = not tested or not shown; [ ] = remark or other dose. Rows were chosen to be rich in hits. Some 8% of all compounds tested hit in one or more screens of this group.

SMILES	SARS PLP yeast	Marburg entry inh	HCV inhibitor	LASV entry inh	FMDV inh	HCMV inh
CCc1nn2c(=O)cc(COC(=O)c3ccccc3NC(=O)C3CCCCC3)nc2s1	/	/	/	2.6%[46.1 µM]	30.9%	-24.0
CS(=O)(=O)Nc1ccc(C(=O)Nc2ccccc2Cl)cc1	0.2%	14.9%[46.1 µM]	-0.6%	19.4%[46.1 µM]	9.2%	-34.0
COc1ccc(/C=C(\NC(=O)c2ccccc2)C(=O)NC2CCCCC2)cc1	/	/	/	-2.3%[46.1 µM]	34.8%	-11.0
CC(C)C(=O)OC/C(O)=C(\C#N)c1nc2ccccc2[nH]1	1.4%	-19.8%[46.1 µM]	1.5%	-0.1%[46.1 µM]	5.9%	-65.0*
CCSC1=NC2(CCN(C(=O)NC3CCCCC3)CC2)N=C1c1ccc(Cl)cc1	/	/	/	29.1%[46.1 µM]	-14.9%	4.7
CCOc1ccccc1NC(=O)c1ccc(Cl)c(NC(=O)CC(c2ccccc2)c2ccccc2)c1	3.1%	14.6µM*	5.7%	-3.7%	/	-35.7
CN(C)CCOC1c2ccccc2CCc2ccc3ccccc3c21 (centres undefined)	/	5.01µM*	?	?	?	?
Cc1cc(N2CCN(c3cccc(C)c3C)CC2)n2nc(C)c(-c3ccc(Cl)cc3)c2n1	/	-3.1%[46.1 µM]	/	9.5%[46.1 µM]	-7.5%	-8.5
Fc1ccc2[nH]c3c(N4CCN(c5ccccc5)CC4)ncnc3c2c1	-15.4%	?	7.94µM*	?	?	-97.3*
CCCn1c(=O)c(Cc2ccccc2)c(O)c2ccccc21	19.2%	?	11.7%	8.7%	-14.7%	7.0
Cc1ccc(-c2c[nH]c(=S)n2-c2ccccc2)cc1	8.4%	/	7.1%	/	-10.7%	-36.0
COc1ccc(NC(=O)c2ccc([N+](=O)[O-])o2)cc1	8.0%	11.2µM*	?	-5.5%[46.1 µM]	6.9%	-101.4*
O=C(c1ccc2ccccc2c1)N1CCN(c2ccc(O)cc2)CC1	-4.7%	3.5%	2.8%	-6.2%	32.6%	-33.7
CCOc1ccc(Nc2cc(C)nc(N3CCOCC3)n2)cc1	2.9%	-27.1%	-15.8%	0.2%	-8.0%	-11.0
Cc1ccc(N2C(=O)NC(=O)/C(=C\c3cc(C)n(-c4sc5c(c4C#N)CCCC5)c3C)C2=O)cc1	-8.6%	2.51µM*	-2.8%	?	?	-19.0
O=c1c2ccccc2nc(/C=C/c2ccc(Cl)cc2)n1CCO	-2.6%	-22.1%	?	?	-25.2%	?
O=C(/C(=C\c1ccccc1)c1nc2ccccc2[nH]1)c1ccc(Cl)cc1	-65.2%	?	?	?	?	-87.2*
COc1ccc2nc(C)cc(NCCN3CCOCC3)c2c1	-0.7%	-25.4%[46.1 µM]	0.8%	1.8%	3.7%	-22.1
CN(C(=O)CSc1nnc(-c2ccc([N+](=O)[O-])cc2)o1)c1ccccc1	/	0.4%[46.1 µM]	/	2.1%[46.1 µM]	-5.3%	1.1
COc1cc(Cn2c3ccc(NC(=O)CC(C)C(F)(F)F)cc3c(=O)n2C)ccc1F (centres undefined)	/	/	/	/	-2.6%	-28.5
COc1ccc(CCNC(=O)c2ccc3c(c2)N(Cc2ccccc2Cl)C(=O)c2ccccc2S3)cc1OC	/	/	/	?	-8.5%	?
O=C(Nc1cccc2ccccc12)c1nn(C23CC4CC(CC(C4)C2)C3)cc1[N+](=O)[O-]	-0.9%	-16.1%	?	-15.1%	13.8%	-70.9*
COC(=O)c1sccc1NC(=O)Nc1ccc(C)c(C)c1	-15.4%	/	-9.5%	/	-42.5%	22.4
CCOc1ccc(-c2nc3c(s2)CCc2onc(-c4ccc(OC)cc4)c2-3)cc1	/	/	8.6%	/	-14.6%	-60.4*
COCC(C)NC(=O)c1ccc(CN2CCc3ccccc3C2)cc1 (centres undefined)	1.3%	/	-3.9%	/	-12.4%	-22.5
SMILES	SARS PLP yeast	Marburg entry inh	HCV inhibitor	LASV entry inh	FMDV inh	HCMV inh
c1ccc(COc2ccc(OCCN3CCCC3)cc2)cc1	-15.1%	?	-24.2%	10.7%	33.3%	-20.9
CC(C)c1onc(C(=O)NCc2cccs2)c1[N+](=O)[O-]	1.5%	/	11.8%	/	0.0%	-68.0*
Cc1cccc(-n2ncc(C(=O)N3CCN(Cc4ccccc4)CC3)c2C2CCN(C(=O)OC(C)(C)C)CC2)c1	/	/	/	?	-17.0%	0.0
CSCc1nc2sc(C(=O)Nc3nc(C)cs3)c(C)c2c(=O)[nH]1	0.7%	?	11.2µM*	27.4%[46.1 µM]	41.0%	43.9
CC(C)(C)n1nnnc1C(c1ccccc1)N1CCN(c2ncc(C(F)(F)F)cc2Cl)CC1 (centres undefined)	/	/	/	/	?	-77.5*
COC(=O)C1=C(C)NC2=C(C(=O)CCC2)C1c1cccs1 (centres undefined)	-2.2%	/	10.3%	/	/	12.2
COc1cccc(OC)c1OCCNCC1CSc2ccccc2O1 (centres undefined)	/	25.9µM*	?	?	-24.9%	?
CCOc1ccc(NC(=O)Cn2cc(C(=O)c3ccc(CC)cc3)c(=O)c3ccc(C)nc32)cc1	/	/	/	4.1%[46.1 µM]	-19.2%	-1.1
Cc1cccc(-n2cnc3c(sc4nc(N5CCOCC5)c5c(c43)CCCC5)c2=O)c1	0.5%	?	17.8µM*	?	?	?
Cc1cc(C)nc(N2CCN(S(=O)(=O)c3ccc(F)cc3)CC2)n1	1.6%	/	3.0%	/	-22.7%	-23.1
COc1ccc(-c2cc(CNc3nc(NC(C)C)nc4cc(-c5ccccc5)sc34)on2)cc1	/	/	/	/	-1.3%	-99.0*
C[C@H](c1ccccc1)N1C[C@H](COCc2ccccc2)Oc2cc(N3CCC[C@H]3CO)ccc2S1(=O)=O	/	/	/	/	34.0%	-63.7*
COc1ccc(C(=O)NCCNC(=O)c2cnccn2)cc1OC	14.3%	-10.7%[46.1 µM]	18.6%	9.1%[46.1 µM]	20.9%	4.3
CCN(CC)c1nc(NNC(=O)c2ccccc2)nc(N(CC)CC)n1	/	3.7%	-20.4%	12.8%	3.4%	-70.3*
Cc1ccc(CSc2ccc3nnc(CCNS(=O)(=O)c4ccc(C)cc4)n3n2)cc1	/	/	/	?	13.2%	-3.3
CCN(CC)CCCn1c(C)cc2c(c1=O)C(c1cc(OC)c(OC)cc1OC)C(C#N)=C(N)O2 (centres undefined)	-0.8%	13.6%	6.8%	2.6%	-24.7%	13.4
CCCCCc1ccc(-c2ccc(/C=C/C(=O)O)cc2)nc1	2.3%	?	15.9%	?	?	?
Cc1c(C(=O)Nc2ccc(F)cc2)nnn1-c1cccc(C(F)(F)F)c1	-4.7%	-0.6%[46.1 µM]	?	?	-16.4%	-87.8*
CN(c1nnc(NC(=O)Nc2ccccc2C(F)(F)F)s1)C1CCCCC1	/	27.3%[46.1 µM]	/	-0.1%[46.1 µM]	15.8%	15.1
CCOC(=O)c1oc2ccccc2c1CN1CCN(c2ccccc2)CC1	-4.0%	-12.4%[46.1 µM]	-3.5%	?	?	6.4
O=C(O)c1ccccc1SSc1ccccc1C(=O)O	1.1%	20.3%[46.1 µM]	16.1%	-6.6%[46.1 µM]	4.2%	-25.6
O=C(c1cccc(Cl)c1)N1CCCC(c2ccc(Cl)cc2)=N1	-34.1%	-21.3%	7.94µM*	?	/	-3.5
